# Screens from PubChem BioAssay.
# In the library only some 2.1% were active in any assay of this set; here they are far more common.
# PfHsp40 rescue: rescue of yeast from PfHsp40 toxicity, primary screen, S. cerevisiae, ATP luminescence; 340,000 tested, 0.68% active; S. cerevisiae expressing PfHsp40, growth rescue; growth rescue, % at 12.5 µM; in the data active means growth rescue above about 28%, passing the limit was not always enough; inconclusive means no clear call, values can overlap the other calls;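 further: yeast W303a lacking pdr1 and pdr3 grown in galactose medium; growth measured after three days at 30 °C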
# Sa RN4220 lethal: growth inhibition of S. aureus RN4220, primary screen, OD600; 16 h; inhibition, % (test concentration not listed); 330,000 tested, 0.33% active; AID 1259311, 2017; in the data active means inhibition above about 85%;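 further: plate controls were untreated cells for no effect and reference antibiotic for full effect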
# PrP 5UTR inh: inhibition of PrP 5' UTR reporter expression | cell-based PrP 5' UTR mRNA reporter, plate reader | inhibition, % (concentration not given with the values) | 340,000 tested, 0.35% active; in the data active means inhibition above about 52%; further: 0 = median of the neutral control wells
# Sa ugtP lethal: growth inhibition of ugtP-null S. aureus, primary screen, RN4220 ugtP deletion, OD600; 16 h; AID 1259309, 2017; growth inhibition, % (concentration not given with the values); 330,000 tested, 0.54% active; in the data active means growth inhibition above about 68%;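 further: plate controls were untreated wells for no effect and antibiotic for full effect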
# PrPC TRFRET: inhibitors of human cell surface prion protein PrPC, primary screen, cell-based, TR-FRET | Major prion protein (Homo sapiens), P04156 | TR-FRET read-out | inhibition, % at 13.8 µM | 370,000 tested, 0.43% active; in the data active means inhibition above about 24%; further: 0% = median of the test wells and 100% = reference compound wells
# CCHF vOTU inh-1: CCHFV vOTU protease inhibitors, primary screen, biochemical, Pep-AMC substrate, fluorescence | inhibition, % at 11.5 µM | Crimean-Congo hemorrhagic fever virus L polyprotein viral ovarian tumor (vOTU) protease … | 370,000 tested, 0.55% active; further: 0% = vehicle wells with enzyme and 100% = no enzyme wells
# CCHF vOTU inh-2: CCHFV vOTU protease inhibitors, confirmation, biochemical, Pep-AMC substrate, fluorescence; 1,900 tested, 17% active; inhibition, % at 11.5 µM; shares compounds with CCHF vOTU inh-1; AID 686976, 2013; Recombinant CCHFV vOTU
# * hit, by the source's call; ? = inconclusive; . = no result shown. Unless noted, no stated cut-off is given here; in the data, active means inhibition above about 30%; inactive means the rest.
SMILES,PfHsp40 rescue,Sa RN4220 lethal,PrP 5UTR inh,Sa ugtP lethal,PrPC TRFRET,CCHF vOTU inh-1,CCHF vOTU inh-2
O=C1C=C(c2ccc(F)cc2OCc2ccccc2)CC(c2ccc(F)cc2)C1 (stereo not drawn),.,-3,.,5,.,.,.
COc1cccc(NS(=O)(=O)c2ccc3c(c2)C2C=CCC2C(c2ccc(C(=O)O)cc2)N3)c1 (stereo not drawn),2,32,-17,14,-2,41*,24
N#CC(C#N)=Cc1ccc(N2CCOCC2)cc1,-1,2,-18,-4,4,30*,-8
COC(=O)c1cc(NS(=O)(=O)c2ccc(N3CCC(C)CC3)c([N+](=O)[O-])c2)cc(C(=O)OC)c1,1,-10,-2,7,5,34*,-4
CN1CCN(C=Nc2c(C#N)cnn2-c2ccccc2)CC1,.,2,.,1,.,.,.
O=C(NC1C/C=C\C(c2ccccc2)N(c2ccccc2)C(=O)C1)OCC1c2ccccc2-c2ccccc21 (stereo not drawn),1,.,-24,.,.,.,.
NC(=NOC(=O)c1ccc(Cl)cc1[N+](=O)[O-])c1cccnc1,.,3,.,10,.,.,.
Cn1nnnc1SCC1=C(C(=O)O)N2C(=O)[C@@H](NC(=O)[C@H](O)c3ccccc3)[C@H]2SC1,-1,.,10,.,.,.,.
COc1ccc(S(=O)(=O)Nc2cc(SCC(=O)O)c(O)c3ccccc23)cc1,2,22,-50,-2,2,102*,39*
CC1(C)Nc2cccc3cccc(c23)N1,-2,3,-1,-1,-5,33*,-104
O=C(O)c1ccc(NC2=C(N3CCOCC3)C(=O)c3ccccc3C2=O)cc1,-1,14,0,-4,-7,57*,23
O=[N+]([O-])c1ccc(N2CCOCC2)nc1,2,6,-33,-8,-17,-4,.
COC(=O)C1=C(c2cc3ccccc3o2)CC2CCC1N2C(=O)NCCO (stereo not drawn),.,7,.,-1,.,.,.
CCOC(=O)C1C2COc3ccc(Br)cc3C2N2C(=O)N(c3ccc(F)cc3)C(=O)[C@]12C (stereo partly drawn),.,-2,.,5,.,.,.
O=C(C1=CC(c2ccc(C(F)(F)F)cc2)CC(OCCCCO)O1)N1CCOCC1 (stereo not drawn),.,8,.,5,.,.,.
CC1(C)CC(NC(=O)C23CCC(C)(C(=NO)C2)C3(C)C)CC(C)(C)N1 (stereo not drawn),.,3,.,-13,.,.,.
O=C(NCc1ccc(F)cc1)c1ccc(S(=O)(=O)Nc2cccc(C(F)(F)F)c2)cc1,2,-5,-19,-29,17,30*,-11
CCCCCC(=O)N/N=C/c1ccc([N+](=O)[O-])o1,3,.,4,.,-43,16,.
Nc1cc(S(=O)(=O)O)cc([N+](=O)[O-])c1O,-1,6,-16,-7,-1,31*,9
COCCNC(=S)NN=C(C)c1cccc(C(F)(F)F)c1,.,0,.,-2,.,.,.
S=C(NCC1CC1)NN=Cc1ccccc1Cl,.,3,.,11,.,.,.
COc1ccccc1C1CC(=O)Nc2cc3c(cc21)OCCO3 (stereo not drawn),1,7,10,-8,14,-1,.
S=C1NCC(CC2CCCCC2)N1CC1CCCCC1 (stereo not drawn),.,-6,.,4,.,.,.
CCc1ccc([C@H]2[C@@H]3C(=O)C[C@@H]4C(=O)N(C)C(=O)[C@@H]4[C@@H]3CN2S(=O)(=O)c2ccc(C)cc2)cc1,.,.,.,.,-2,30*,-7
COc1cc(-c2ccc(Nc3ccccc3C(=O)O)c(OC)c2)ccc1Nc1ccccc1C(=O)O,-1,27,-14,55,7,51*,39*
SMILES,PfHsp40 rescue,Sa RN4220 lethal,PrP 5UTR inh,Sa ugtP lethal,PrPC TRFRET,CCHF vOTU inh-1,CCHF vOTU inh-2
O=C(C1CCN(C2CC(=O)N(c3ccc(Cl)cc3)C2=O)CC1)N1CCOCC1 (stereo not drawn),2,4,-2,7,6,2,.
COc1ccc(C(O)c2nccc3cc(OC)c(OC)cc23)cc1OC (stereo not drawn),0,-9,-5,15,10,90*,-10
O=C(O)CCCNc1cc(N2CCN(C(=O)c3ccco3)CC2)c2noc3c2c1C(=O)c1ccccc1-3,-1,.,-3,.,-76,32*,81*
CCS(=O)(=O)NCc1ccc2c(c1)cc(C)n2C,0,1,-28,-5,-6,-4,.
COC(=O)C1=C(C(=O)OC)C2N(C)c3ccc(OC)cc3[C@@]23CC(C(=O)OC)N(C(=O)NC2CCCCC2)C3=N1 (stereo partly drawn),.,5,.,-14,.,.,.
O=C1/C(=N\S(=O)(=O)c2cccs2)C([n+]2ccccc2)=C([O-])c2ccccc21,-1,8,-10,8,-35,49*,89*
COC(=O)C1C[C@@]2(O)C(O)C(O)C(O)CC2N1CC1CCCCC1 (stereo partly drawn),.,5,.,4,.,.,.
CC(C)(C)c1ccc(/C=N/OCC(=O)NCc2ccc(F)cc2)cc1,74*,.,-6,.,13,46*,13
Cc1ccc(-c2csc(NC(=O)C3=COCCO3)n2)cc1,6,2,-92,9,11,-13,.
O=C(O)C(=Cc1cc2c(cc1[N+](=O)[O-])OCO2)c1cc2c(cc1Br)OCO2,-1,.,-23,.,-8,13,.
C[C@@H]1CC=C[C@H]2[C@H]1C(=O)N(Cc1ccccc1)[C@H]2c1ccc2ccccc2c1/C=C/c1ccccc1,-1,.,-2,.,-4,-8,.
CCc1ccc(-c2csc(NC(=O)C3CC(=O)N(c4ccc5c(c4)OCCO5)C3)n2)cc1 (stereo not drawn),2,-10,-12,4,6,30*,-22
COc1ccc(NC(=O)C=Cc2c(Cl)nc3ccccn23)cc1,.,0,.,-13,.,.,.
CC1CN=C(N(C)C)N1CCc1ccc(F)cc1 (stereo not drawn),.,4,.,1,.,.,.
CN(C)c1ccc(NC(=O)COC(=O)c2cc(=O)c3ccccc3o2)cc1,0,-4,-25,0,-7,35*,-15
CCCOc1ccc(C(O)=C2C(=O)C(=O)N(CCCn3ccnc3)C2c2cccs2)cc1 (stereo not drawn),.,4,.,1,.,.,.
C[n+]1cccc2cccc([O-])c21,1,5,-81,5,-7,58*,96*
Cc1nn(-c2ccccc2)c(C)c1/C=N/NC(=O)c1cc(-c2ccc(Br)s2)[nH]n1,-2,.,-12,.,-6,2,.
CCC(=O)NC(=S)Nc1ccc(N2CCOCC2)cc1,1,7,-18,10,3,6,.
O=S(=O)(Nc1cc(Sc2cccc3cccnc23)c(O)c2ccccc12)c1ccc(F)cc1,.,27,.,16,15,83*,-5
COC(CNC(=O)c1ccc2c3c(onc13)-c1ccccc1C2=O)OC,0,49,-82,36,-57,78*,48*
O=C1OCCN1/N=C/c1ccc([N+](=O)[O-])o1,-1,.,-8,.,-42,35*,0
CC(C)(C)c1cc(CCC(=O)NCCc2ccccn2)cc(C(C)(C)C)c1O,-2,6,-8,-1,4,-15,.
CC1CN(C(C)CO)C(=O)c2cc(NC(=O)Cn3cnnn3)ccc2OC1CN(C)Cc1ccc(Oc2ccccc2)cc1 (stereo not drawn),.,2,.,-4,.,.,.
